Among the test systems are RPMI-8226 leukemia; OVCAR-8 ovarian; OVCAR-5 ovarian; OVCAR-4 ovarian; SK-OV-3 ovarian; IGROV1 ovarian; OVCAR-3 ovarian; HS 578T breast; NCI/ADR-RES ovarian; T-47D breast; BT-549 breast; MDA-MB-435 melanoma; SW-620 colon; MCF7 breast; HCT-116 colon; HCC-2998 colon; KM12 colon; SR leukemia.
Common to all, as to assay: NCI-60 one-dose screen, 48 h (100 = growth as untreated, 0 = no growth, -100 = all killed)
Holding throughout (settings): 10 µM unless noted

These results are taken from PubChem BioAssay (NCI).

This is part of a sample that, as a whole, favours compounds with a hit. Of some 83,000 tested, about 20% had one in any assay.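 Cells were grown in 96-well plates and exposed to the test compound at a single concentration for 48 hours; results are reported as percent growth, with values below 10 considered active.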 Unmarked numbers belong to inactive results. The source made the active and inactive calls.

For `CNC(=O)c1c(NC(=O)c2ccc(C(C)(C)C)cc2)sc2c1CCC(=O)C2`, the growth was -20.6% (active) in the experiment with RPMI-8226 leukemia; 15.7% with OVCAR-8 ovarian; 9.12% (active) with OVCAR-5 ovarian; -66.4% (active) with OVCAR-4 ovarian; 0.618% (active) in the experiment on SK-OV-3 ovarian; 4.71% (active) in the experiment on IGROV1 ovarian. Besides, the growth in the experiment on OVCAR-3 ovarian is -21.4% (active); in the experiment with HS 578T breast, 24.2%; in the experiment with NCI/ADR-RES ovarian, 8.75% (active); in the experiment with T-47D breast, -23.5% (active); in the experiment with BT-549 breast, 1.12% (active); with MDA-MB-435 melanoma, -9.83% (active). The growth was -62.3% (active) in the experiment with SW-620 colon; 8.99% (active) in the experiment with MCF7 breast; 0.171% (active) with HCT-116 colon; 23.3% in the experiment with HCC-2998 colon; -7.97% (active) in the experiment on KM12 colon.
Turning to `COc1cccc(/C=C2\COc3ccc(O)cc3C2=O)c1OC`, the growth in the experiment on SR leukemia was 5.49% (active); in the experiment with OVCAR-5 ovarian, 89.7%; with SK-OV-3 ovarian, 92.9%; in the experiment on IGROV1 ovarian it was 67.5%; in the experiment on HS 578T breast, 73%; in the experiment with NCI/ADR-RES ovarian, 63.2%. Moreover, the growth in the experiment on T-47D breast was 74.8%; in the experiment with BT-549 breast, 57.8%; in the experiment on MDA-MB-435 melanoma, 19.7%; in the experiment with SW-620 colon, 30.5%; in the experiment with MCF7 breast, 12.2%; with HCT-116 colon, 34.3%. For the same molecule, the growth is 94.1% in the experiment on HCC-2998 colon and 7.8% (active) in the experiment with KM12 colon.
In the case of `CC(C)n1nc(C#Cc2cccc(O)c2)c2c(N)ncnc21`, the growth is -46.9% (active) in the experiment on RPMI-8226 leukemia; -36.4% (active) in the experiment on OVCAR-8 ovarian; -43% (active) in the experiment on OVCAR-5 ovarian; -15% (active) in the experiment on OVCAR-4 ovarian; -62.6% (active) with SK-OV-3 ovarian; -68.8% (active) in the experiment on IGROV1 ovarian. The growth is -19.6% (active) in the experiment with OVCAR-3 ovarian; -28.8% (active) with HS 578T breast; -29.2% (active) with NCI/ADR-RES ovarian; -65.4% (active) with BT-549 breast; -25.8% (active) with MDA-MB-435 melanoma; 0.77% (active) in the experiment with SW-620 colon. For the same molecule, the growth in the experiment on MCF7 breast is 0.624% (active); in the experiment on HCT-116 colon, -63.8% (active); with HCC-2998 colon, -2.82% (active); in the experiment on KM12 colon it was -7.5% (active).
Take `Cc1cc(N(CCCNc2ccnc3cc(Cl)ccc23)Cc2ccccn2)nc(N2CCCC2)n1`: the growth with RPMI-8226 leukemia is 48.9%; in the experiment on OVCAR-8 ovarian it was 73.4%; in the experiment on OVCAR-5 ovarian, 87.6%; in the experiment on OVCAR-4 ovarian, 63.1%; in the experiment on SK-OV-3 ovarian it was 102%; in the experiment on IGROV1 ovarian, 87.5%. Besides, the growth is 88% in the experiment with OVCAR-3 ovarian; 88.9% in the experiment with HS 578T breast; 76.7% in the experiment with NCI/ADR-RES ovarian; 91.7% in the experiment with BT-549 breast; 86.7% in the experiment with MDA-MB-435 melanoma; 70.5% in the experiment on SW-620 colon. For the same molecule, the growth with MCF7 breast was 56.9%; in the experiment with HCT-116 colon it was 50.3%; with HCC-2998 colon, 89.2%.
With `COc1ccc(Oc2nc(Nc3ccc(N4CCOCC4)nc3)ncc2NC(=O)c2cc(OC)cc(OC)c2)cc1`, the growth in the experiment on RPMI-8226 leukemia is 49%; with OVCAR-8 ovarian, 77.8%; in the experiment with OVCAR-5 ovarian, 105%; in the experiment on OVCAR-4 ovarian, 78.2%; with SK-OV-3 ovarian, 88.6%; in the experiment with IGROV1 ovarian, 80%. Further, the growth in the experiment on OVCAR-3 ovarian is 82.7%; with HS 578T breast, 86.8%; in the experiment with NCI/ADR-RES ovarian, 76%; in the experiment with BT-549 breast, 80.2%; with MDA-MB-435 melanoma it was 32.7%; with SW-620 colon, 75.8%. Further, the growth with MCF7 breast was 63.8%; in the experiment with HCT-116 colon it was 72.1%; with HCC-2998 colon, 95.2%; in the experiment on KM12 colon, 64%.
For the molecule `Cc1cnc(Nc2ccc(OCCN3CCCC3)cc2)nc1NCc1ccco1`, the growth in the experiment on RPMI-8226 leukemia was 50.7%; in the experiment on OVCAR-8 ovarian, 95.1%; with OVCAR-5 ovarian, 78.1%; with OVCAR-4 ovarian, 59.4%; with SK-OV-3 ovarian, 108%; in the experiment on IGROV1 ovarian it was 71%. In addition, the growth was 82.7% in the experiment with OVCAR-3 ovarian; 80.3% with HS 578T breast; 101% with NCI/ADR-RES ovarian; 78.2% in the experiment on BT-549 breast; 84.1% in the experiment on MDA-MB-435 melanoma; 67.5% in the experiment with SW-620 colon. In addition, the growth in the experiment with MCF7 breast is 50.8%; in the experiment on HCT-116 colon it was 40.5%; in the experiment on HCC-2998 colon, 87%; in the experiment on KM12 colon, 22.7%.
In the case of `Cc1nn(Cc2ccccc2)cc1C(=O)Nc1sc2c(c1C(N)=O)CCC(=O)C2`, the growth in the experiment with RPMI-8226 leukemia is -6.08% (active); in the experiment on OVCAR-8 ovarian, 20.3%; in the experiment on OVCAR-5 ovarian, 73.8%; with OVCAR-4 ovarian, -7.95% (active); in the experiment with SK-OV-3 ovarian, 116%; in the experiment on IGROV1 ovarian, 33.5%. Further, the growth is 9.48% (active) in the experiment with OVCAR-3 ovarian; 28.8% with HS 578T breast; 72% in the experiment with NCI/ADR-RES ovarian; 10.5% in the experiment on T-47D breast; 10.4% in the experiment on BT-549 breast; 16.7% in the experiment on MDA-MB-435 melanoma. The growth in the experiment on SW-620 colon was 13.4%; in the experiment with MCF7 breast, 13.6%; in the experiment with HCT-116 colon, 6.74% (active); in the experiment with HCC-2998 colon, 80.6%.
On to `CCN(CC)N=Nc1nn(C(=O)Nc2ccc(Cc3ccccc3)cc2)c2ccc(Cl)cc12`, for which the growth in the experiment with RPMI-8226 leukemia was 57.1%; with OVCAR-8 ovarian, 69.3%; in the experiment with OVCAR-5 ovarian, 87.7%; in the experiment on OVCAR-4 ovarian, 75.7%; in the experiment with SK-OV-3 ovarian it was 92.2%; in the experiment on IGROV1 ovarian it was 88%. Moreover, the growth in the experiment on OVCAR-3 ovarian was 87.6%; in the experiment on HS 578T breast it was 91.5%; in the experiment with NCI/ADR-RES ovarian, 82.1%; with BT-549 breast it was 84.1%; in the experiment on MDA-MB-435 melanoma it was 43%; in the experiment on SW-620 colon, 44.4%. Further, the growth in the experiment on MCF7 breast is 40.4%; with HCT-116 colon it was 44%; in the experiment with HCC-2998 colon, 43.2%; with KM12 colon it was 56.6%.
Regarding `Oc1ccccc1-c1nc2ccccn2c1NCCN1CCOCC1`, the growth in the experiment with RPMI-8226 leukemia is 93.2%; in the experiment with OVCAR-8 ovarian, 100%; in the experiment with OVCAR-5 ovarian, 91.6%; with OVCAR-4 ovarian, 92.2%; with SK-OV-3 ovarian, 76.5%; in the experiment with IGROV1 ovarian, 103%. The growth in the experiment on OVCAR-3 ovarian was 97.3%; with HS 578T breast, 89.5%; in the experiment on NCI/ADR-RES ovarian, 104%; with BT-549 breast, 99.2%; in the experiment with MDA-MB-435 melanoma, 102%; in the experiment on SW-620 colon it was 94.8%. For the same molecule, the growth in the experiment with MCF7 breast is 96.7%; in the experiment on HCT-116 colon, 93.9%; in the experiment on HCC-2998 colon it was 101%; with KM12 colon it was 91.2%.
Turning to `C=C(C)[C@@H]1CC[C@]2(CN)CC[C@]3(C)[C@H](CC[C@@H]4[C@@]5(C)CCC(N)[C@@](C)(CO)[C@@H]5CC[C@]43C)[C@@H]12` (stereo partly drawn), the growth is -51.8% (active) in the experiment on RPMI-8226 leukemia; -72.9% (active) with OVCAR-8 ovarian; 48.5% with OVCAR-5 ovarian; -4.67% (active) in the experiment on OVCAR-4 ovarian; -80.5% (active) in the experiment on SK-OV-3 ovarian; 67% in the experiment on IGROV1 ovarian. The growth is -75.9% (active) in the experiment on OVCAR-3 ovarian; -37.1% (active) in the experiment with HS 578T breast; 76.2% in the experiment with NCI/ADR-RES ovarian; 80.4% with BT-549 breast; -86.7% (active) with MDA-MB-435 melanoma; -76.5% (active) in the experiment with SW-620 colon. Moreover, the growth was -72.2% (active) with MCF7 breast, -85.5% (active) with HCT-116 colon, -53.6% (active) in the experiment with HCC-2998 colon and -72.1% (active) in the experiment with KM12 colon.
